These results are taken from PubChem BioAssay (NCATS).

Experiment [1] in a line: Cellular Toxicity (caspase-3) Jurkat (AID 655; active means well fitted curve in the direction sought with a large enough effect; an effect the other way counts as inactive or inconclusive;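 further: cells exposed to compound for 16 h at 37 °C before reading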). The conditions noted are these: Jurkat caspase-3 activation, luminescence, DMSO = 0%, tamoxifen = 100%; at 92.2 µM (top of the series). In outline:
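Jurkat cells (5000/well) in complete medium were treated with compounds for 16 hr at 37 °C, then Caspase-Glo 3/7 luminescence was read after 20 min at room temperature. Data normalized to DMSO (basal) and 100 uM tamoxifen (100%); AC50 from Hill fit.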

The nature of experiment [2]: Cell Viability - LYMP2-001 (AID 921; active means well fitted curve in the direction sought with a large enough effect; an effect the other way counts as inactive or inconclusive;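 further: 0% = DMSO only and full inhibition = tetraoctylammonium bromide control wells; nearly all actives have a fitted effect of over 70% in size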). In outline:
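Human lymphoblastoid cells (Coriell), 2500 per well, were preincubated 5 hr at 37 C, then exposed to compounds in complete medium for 24 hr at 37 C. Cellular ATP was read by CellTiter-Glo luminescence; AC50 from Hill fits of concentration-response data.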

Experiment [3] can be described thus: MultiTox-Fluor Cytotoxicity Assay - LYMP1-001 - Live Cells (AID 947; active means well fitted curve in the direction sought with a large enough effect; an effect the other way counts as inactive or inconclusive;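 further: 0% = DMSO only and full inhibition = tetraoctylammonium bromide control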).
Experiment [4] can be described thus: Cell Viability - LYMP1-003 - Assay at 24 hr (AID 963; active means well fitted curve in the direction sought with a large enough effect; an effect the other way counts as inactive or inconclusive;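 further: plate controls were DMSO only for no effect and tetraoctylammonium bromide positive control for full effect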). In outline:
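Cytotoxicity is scored as a concentration-dependent fall in ATP-linked luciferase signal in human lymphoblastoid LYMP1-003 cells treated 24 hr at 37 C in complete culture medium.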

In experiment [5] the target is Estrogen receptor (Homo sapiens) (UniProt P03372). The experiment in a line: qHTS assay for small molecule antagonists of estrogen receptor alpha signaling (AID 588513; active means well fitted curve in the direction sought with a large enough effect in the signal ratio, with a control signal flat, not every such curve was filed as active; the % refers to the signal ratio; further: on the % scale 0 is the no-effect control and ±100 the full control effect). In outline: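 ER-alpha-UAS-bla GripTite HEK 293 cells in medium with 2% charcoal/dextran-treated FBS were preincubated 4 h at 37 C, dosed with compound (1:2 titration), stimulated with 0.5nM 17-beta-estradiol for 18 h, then read by CCF4 beta-lactamase fluorescence.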
Chain of Estrogen receptor (Homo sapiens) (P03372 whole entry, looked up): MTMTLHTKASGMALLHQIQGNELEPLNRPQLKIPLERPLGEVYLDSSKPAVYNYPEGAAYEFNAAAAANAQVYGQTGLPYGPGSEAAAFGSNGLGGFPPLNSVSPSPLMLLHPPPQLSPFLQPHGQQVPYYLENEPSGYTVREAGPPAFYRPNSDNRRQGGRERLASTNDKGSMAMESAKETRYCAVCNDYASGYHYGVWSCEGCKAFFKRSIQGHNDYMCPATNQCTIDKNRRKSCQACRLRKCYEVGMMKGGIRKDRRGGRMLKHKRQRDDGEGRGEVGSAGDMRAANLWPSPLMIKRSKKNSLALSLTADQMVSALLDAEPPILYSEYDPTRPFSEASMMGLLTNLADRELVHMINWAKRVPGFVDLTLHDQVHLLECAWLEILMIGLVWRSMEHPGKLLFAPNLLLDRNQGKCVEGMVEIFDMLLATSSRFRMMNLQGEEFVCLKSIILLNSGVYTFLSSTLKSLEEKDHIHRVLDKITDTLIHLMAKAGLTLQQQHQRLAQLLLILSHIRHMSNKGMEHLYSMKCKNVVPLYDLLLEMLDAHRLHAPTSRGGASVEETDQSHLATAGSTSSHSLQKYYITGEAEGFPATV

The target is the same in experiment [6]. As to the kind of experiment: qHTS assay for small molecule agonists of estrogen receptor alpha signaling (AID 588514).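 Further: 0% = vehicle only and 100% = reference agonist; nearly all actives have a fitted effect of over 70% in size.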 In outline:
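Efficacy is expressed against 20 nM 17-beta-estradiol (100%) and DMSO basal (0%); EC50 from Hill equation. Assay: beta-lactamase reporter in ER-alpha-UAS-bla HEK 293 cells, 18 h compound incubation, CCF4 detection.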
(Quantitative high-throughput screening tests each substance at several concentrations.)

For experiment [7], the target named is Peroxisome proliferator-activated receptor gamma (Homo sapiens) (UniProt P37231). As to the kind of experiment: qHTS assay for small molecule agonists of peroxisome proliferator-activated receptor gamma signaling (AID 588536; active means well fitted curve in the direction sought with a large enough effect in the signal ratio, with a control signal flat, not every such curve was filed as active; the % refers to the signal ratio;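 further: 0% = DMSO basal wells and 100% = rosiglitazone at 2 µM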). The procedure, abridged:
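Compound treatment: 16 h, 37 C, HEK293 GeneBLAzer cells. Detection: CCF4, 2 h RT. Values: Hill-fit EC50, efficacy as % of 2 uM rosiglitazone.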

The target in experiment [8] is Vitamin D3 receptor (Homo sapiens) (UniProt P11473). As to the kind of experiment: qHTS assay for small molecule agonists of vitamin D receptor signaling (AID 588543).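 Further: 0% = DMSO basal and 100% = reference agonist control.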 The procedure, abridged: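 GeneBLAzer VDR-UAS-bla HEK293T cells in 2% charcoal-stripped FBS medium were dosed with compound titrations for 16 h at 37 °C; CCF4 β-lactamase readout (405 nm ex, 460/530 nm em). EC50 and efficacy from Hill fits, normalized to 50 nM calcitriol (100%) and DMSO (0%).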
Chain of Vitamin D3 receptor (Homo sapiens) (P11473 whole entry, looked up): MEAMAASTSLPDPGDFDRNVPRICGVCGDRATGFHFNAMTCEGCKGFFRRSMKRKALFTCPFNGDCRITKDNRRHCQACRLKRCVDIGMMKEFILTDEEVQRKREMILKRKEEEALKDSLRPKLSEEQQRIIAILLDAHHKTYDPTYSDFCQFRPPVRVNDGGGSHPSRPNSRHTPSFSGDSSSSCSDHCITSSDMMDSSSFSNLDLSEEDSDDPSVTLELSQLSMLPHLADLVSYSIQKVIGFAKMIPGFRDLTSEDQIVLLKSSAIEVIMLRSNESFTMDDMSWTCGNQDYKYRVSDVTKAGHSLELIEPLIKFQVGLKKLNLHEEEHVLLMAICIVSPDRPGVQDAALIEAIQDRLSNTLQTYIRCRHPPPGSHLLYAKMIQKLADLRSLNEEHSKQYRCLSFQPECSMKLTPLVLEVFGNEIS

Experiment [9] is described as follows: qHTS assay for small molecule agonists of retinoid X receptor alpha signaling (AID 588544).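 On activation: 0% = DMSO basal wells and 100% = reference agonist.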 Conditions: HEK293T RXRa-UAS-bla, beta-lactamase reporter, 18 h; 530 nm emission.
Experiment [10] deals with Retinoic acid receptor RXR-alpha (Homo sapiens) (UniProt P19793). The experiment is described as above.
Chain of Retinoic acid receptor RXR-alpha (Homo sapiens) (P19793 whole entry, looked up): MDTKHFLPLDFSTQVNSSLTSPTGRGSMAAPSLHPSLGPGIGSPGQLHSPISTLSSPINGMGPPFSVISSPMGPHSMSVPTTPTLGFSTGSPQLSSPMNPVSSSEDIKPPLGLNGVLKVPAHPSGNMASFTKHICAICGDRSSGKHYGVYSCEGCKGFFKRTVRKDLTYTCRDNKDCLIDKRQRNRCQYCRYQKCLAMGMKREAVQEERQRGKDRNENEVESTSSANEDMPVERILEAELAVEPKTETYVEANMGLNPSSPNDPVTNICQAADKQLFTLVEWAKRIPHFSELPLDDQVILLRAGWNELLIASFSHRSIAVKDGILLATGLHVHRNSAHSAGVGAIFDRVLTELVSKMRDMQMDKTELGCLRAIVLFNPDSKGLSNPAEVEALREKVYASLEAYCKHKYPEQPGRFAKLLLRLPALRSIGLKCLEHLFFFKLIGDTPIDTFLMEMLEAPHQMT
Experiment [11] concerns the target Voltage-gated inwardly rectifying potassium channel KCNH2 (Homo sapiens) (UniProt Q12809). The experiment in a line: qHTS Assay for Small Molecule Inhibitors of the Human hERG Channel Activity (AID 588834; active means well fitted curve in the direction sought with a large enough effect; an effect the other way counts as inactive or inconclusive;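 further: top concentration of the series differs between compounds; on the % scale 0 is the no-effect control and ±100 the full control effect; lower thallium flux fluorescence means stronger hERG block; nearly all actives have a fitted effect of over 50% in size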). The procedure, abridged:
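In hERG-transduced U2OS cells, dye-loaded for 1 hr at room temperature in dark, test compounds incubated 10 min at 37 °C before thallium stimulation. AC50 values derived by Hill modelling of concentration-response.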

Experiment [12] can be described thus: qHTS assay for small molecule activators of the p53 signaling pathway (AID 651743; active means well fitted activation curve with a large enough effect in the signal ratio, not every such curve was filed as active; the % refers to the signal ratio; further: % of control where 0% means no effect). The conditions noted are these: HCT-116 p53RE-bla, beta-lactamase FRET ratio, 16 h; activation: stronger effect = higher value. The procedure, abridged: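 Agonist-mode quantitative HTS in HCT-116 cells carrying a p53-response-element beta-lactamase reporter; 16 h compound treatment at 37 C, then FRET substrate loading for 2 h at room temperature and fluorescence read.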

A short description of experiment [13]: qHTS assay for small molecule disruptors of the mitochondrial membrane potential - 1 hr assay (AID 651754). Further: on the % scale 0 is the no-effect control and ±100 the full control effect; nearly all actives have a fitted effect of over 35% in size. The procedure, abridged:
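Loss of mitochondrial potential shifts the cationic dye from red mitochondrial aggregates to green cytoplasmic monomers. Cells (HepG2) are treated with compound for 1 hr before a 30 min dye incubation at 37C.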

A short description of experiment [14]: qHTS assay for small molecule disruptors of the mitochondrial membrane potential - 5 hr assay (AID 651755). Further: on the % scale 0 is the no-effect control and ±100 the full control effect; nearly all actives have a fitted effect of over 40% in size. In outline:
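Seed HepG2 overnight, add compound, incubate 5 hr at 37C and 5% CO2, stain 30 min with Mito-MPS, then measure monomer (490/535 nm) and aggregate (540/590 nm) fluorescence.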

Experiment [15] concerns the target Tumor necrosis factor (Homo sapiens) (UniProt P01375). As to the kind of experiment: qHTS assay to identify small molecules that stimulate Tumor Necrosis Factor-alpha (TNF-alpha) secretion (AID 651757; active means well fitted curve in the direction sought with a large enough effect in the signal ratio; the % refers to the signal ratio; further: 0% is about no effect). The procedure, abridged:
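Human monocytic THP-1 cells are plated, treated with compound and held at 37 C for 17 hrs. Labeled anti-TNF-alpha antibody mixture is then added; after 3 hr at room temperature, TR-FRET signal reports secreted TNF-alpha.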

The nature of experiment [16]: qHTS assay for small molecule agonists of the antioxidant response element (ARE) signaling pathway measured by Nrf2-dependant transcriptional activity (AID 720636; active means well fitted curve in the direction sought with a large enough effect in the repeat runs; an effect the other way counts as inactive or inconclusive; further: % of control where 0% means no effect). The procedure, abridged:
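Quantitative HTS format in HepG2 cells stably expressing an ARE-luciferase reporter; 16 hr compound treatment at 37 C, luciferase signal detected with ONE-Glo.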

Experiment [17] is described as follows: qHTS assay for small molecule antagonists of the retinoid-related orphan receptor gamma (ROR-gamma) signaling pathway - cell viability counter screen (AID 720652; active means well fitted curve in the direction sought with a large enough effect in the repeat runs; an effect the other way counts as inactive or inconclusive;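 further: CHO reporter cells with doxycycline-induced ROR-gamma expression; compound exposure lasted 16 hr before ATP read; on the % scale 0 is the no-effect control and ±100 the full control effect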). The procedure, abridged:
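Steps: seed CHO cells bearing TET-inducible ROR and ROR response element-luciferase; rest 5 hr at 37 C; add compound, then doxycycline; incubate 16 hr; add CellTiter-Glo and read luminescence as ATP-based viability.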

Experiment [18] is described as follows: qHTS assay for cell viability of the p53RE-bla HCT-116 cell line (AID 743292; active means well fitted curve in the direction sought with a large enough effect; an effect the other way counts as inactive or inconclusive; further: on the % scale 0 is the no-effect control and ±100 the full control effect; nearly all actives have a fitted effect of over 55% in size). The procedure, abridged: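 Viability of compound-treated p53RE-bla HCT-116 cells is taken from ATP-dependent luciferase luminescence. Treatment lasts 16 h at 37 C after a 5 h settling period; detection follows 30 min at room temperature.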
The target of experiment [19] is Nuclear receptor subfamily 1 group I member 2 (Rattus norvegicus) (UniProt Q9R1A7). The experiment in a line: qHTS assay for small molecule activators of the rat pregnane X receptor (rPXR) signaling pathway (AID 651751; call rule not given here; further: 0% is about no effect). The conditions noted are these: rPXR reporter cells, luciferase (One-Glo), 24 h.
Chain of Nuclear receptor subfamily 1 group I member 2 (Rattus norvegicus) (Q9R1A7 whole entry, looked up): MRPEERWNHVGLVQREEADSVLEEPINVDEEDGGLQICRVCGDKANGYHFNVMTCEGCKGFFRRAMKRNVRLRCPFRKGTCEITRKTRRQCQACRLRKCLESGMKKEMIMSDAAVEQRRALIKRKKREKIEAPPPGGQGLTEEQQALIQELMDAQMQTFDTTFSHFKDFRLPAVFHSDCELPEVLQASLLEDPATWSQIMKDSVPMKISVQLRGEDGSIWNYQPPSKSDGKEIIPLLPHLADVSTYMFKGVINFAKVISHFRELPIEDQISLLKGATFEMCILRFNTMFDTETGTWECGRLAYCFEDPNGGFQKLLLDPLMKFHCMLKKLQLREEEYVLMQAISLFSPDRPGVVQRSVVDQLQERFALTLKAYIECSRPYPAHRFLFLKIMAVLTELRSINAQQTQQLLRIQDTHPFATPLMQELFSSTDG
Experiment [20] in a line: qHTS assay for small molecule activators of the human pregnane X receptor (PXR) signaling pathway (AID 720659; call rule not given here; further: 0% is about no effect).

Where “and” joins values, the source holds several entries; their conditions need not be identical. Identical values can stand only once. Records with an inconclusive call do not appear. Calls of active or inactive are those of the source. Unless noted, the call rests on the fitted dose curve.

Chain of Peroxisome proliferator-activated receptor gamma (Homo sapiens) (P37231 whole entry, looked up): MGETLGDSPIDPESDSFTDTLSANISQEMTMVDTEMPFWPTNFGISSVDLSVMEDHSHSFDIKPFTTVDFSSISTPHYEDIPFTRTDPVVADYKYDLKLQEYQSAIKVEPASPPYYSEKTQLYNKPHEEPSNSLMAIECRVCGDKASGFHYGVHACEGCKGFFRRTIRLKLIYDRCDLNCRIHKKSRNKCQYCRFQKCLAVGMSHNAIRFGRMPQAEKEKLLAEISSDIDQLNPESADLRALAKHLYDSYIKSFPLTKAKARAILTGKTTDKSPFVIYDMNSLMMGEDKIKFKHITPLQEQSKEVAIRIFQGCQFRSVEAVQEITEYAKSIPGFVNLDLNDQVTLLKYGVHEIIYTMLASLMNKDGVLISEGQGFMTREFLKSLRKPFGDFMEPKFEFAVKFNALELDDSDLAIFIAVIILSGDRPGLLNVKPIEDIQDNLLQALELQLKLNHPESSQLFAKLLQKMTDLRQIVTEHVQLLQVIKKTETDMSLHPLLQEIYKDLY
Chain of Tumor necrosis factor (Homo sapiens) (P01375 whole entry, looked up): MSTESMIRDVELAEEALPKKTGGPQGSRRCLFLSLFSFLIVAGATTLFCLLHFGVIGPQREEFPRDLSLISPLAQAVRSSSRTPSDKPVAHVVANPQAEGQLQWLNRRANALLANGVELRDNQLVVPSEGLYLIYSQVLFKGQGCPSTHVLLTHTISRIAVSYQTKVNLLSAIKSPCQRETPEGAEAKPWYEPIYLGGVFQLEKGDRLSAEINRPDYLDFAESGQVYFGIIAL
Chain of Voltage-gated inwardly rectifying potassium channel KCNH2 (Homo sapiens) (Q12809 whole entry, looked up): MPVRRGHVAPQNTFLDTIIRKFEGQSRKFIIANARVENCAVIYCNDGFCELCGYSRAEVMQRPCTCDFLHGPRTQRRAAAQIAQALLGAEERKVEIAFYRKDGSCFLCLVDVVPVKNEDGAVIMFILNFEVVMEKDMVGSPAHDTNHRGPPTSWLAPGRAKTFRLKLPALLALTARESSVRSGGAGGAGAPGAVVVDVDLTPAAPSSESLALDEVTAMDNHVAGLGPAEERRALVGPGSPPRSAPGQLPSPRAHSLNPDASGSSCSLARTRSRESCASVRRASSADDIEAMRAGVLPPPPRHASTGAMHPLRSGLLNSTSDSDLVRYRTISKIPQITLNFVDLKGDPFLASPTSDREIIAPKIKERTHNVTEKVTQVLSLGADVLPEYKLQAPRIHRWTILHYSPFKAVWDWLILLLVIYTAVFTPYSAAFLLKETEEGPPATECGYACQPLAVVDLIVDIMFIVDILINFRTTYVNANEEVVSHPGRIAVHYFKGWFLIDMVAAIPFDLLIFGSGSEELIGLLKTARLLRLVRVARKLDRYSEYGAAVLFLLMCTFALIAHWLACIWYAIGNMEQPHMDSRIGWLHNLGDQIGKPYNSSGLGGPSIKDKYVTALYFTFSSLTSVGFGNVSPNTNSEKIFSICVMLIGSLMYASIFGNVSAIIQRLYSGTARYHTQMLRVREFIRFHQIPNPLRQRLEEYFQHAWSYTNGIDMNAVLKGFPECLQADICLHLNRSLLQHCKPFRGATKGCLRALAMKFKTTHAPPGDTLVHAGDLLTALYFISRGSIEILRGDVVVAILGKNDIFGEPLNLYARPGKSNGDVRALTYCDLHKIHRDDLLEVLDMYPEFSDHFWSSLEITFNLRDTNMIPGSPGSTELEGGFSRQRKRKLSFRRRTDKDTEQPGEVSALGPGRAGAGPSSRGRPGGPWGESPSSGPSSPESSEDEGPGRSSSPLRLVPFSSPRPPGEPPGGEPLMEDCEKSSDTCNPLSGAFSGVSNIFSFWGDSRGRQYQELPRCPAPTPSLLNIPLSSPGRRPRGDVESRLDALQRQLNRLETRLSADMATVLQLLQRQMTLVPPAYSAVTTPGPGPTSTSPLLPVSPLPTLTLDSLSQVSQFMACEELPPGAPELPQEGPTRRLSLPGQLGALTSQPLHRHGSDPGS

Consider `COC(=O)CCCCC(=O)OC`, for which, in [1], the caspase-3 activation was 2.55% (inactive). Besides, the Potency result in experiment [2], in [3], in [4], in [5], in experiment [6] and in experiment [11] was “inactive” each time. For the same molecule, the Potency result in [13], in experiment [14], in [16], in [17] and in [18] was “inactive” in each case. Moreover, the call in experiment [7], in [8], in experiment [10], in experiment [15] and in experiment [20] was inactive. Moreover, the max response is -8.22% and -17.2% and -16.7% in experiment [9]; 5.4% (inactive) and -0.278% (inactive) and 0.834% (inactive) in [19]. Besides, the activation in experiment [12] is -0.0209% (inactive) and -1.5% (inactive).
Regarding `Nc1ccc(S(=O)(=O)O)cc1`, the caspase-3 activation in [1] is 0.897% (inactive). For the same molecule, the Potency result in experiment [2], in experiment [3], in [4], in [5], in experiment [6] and in [11] was “inactive” in each case. Further, the Potency entry in [13], in [14], in experiment [16], in experiment [17] and in experiment [18] was “inactive” throughout. Besides, the molecule was classed as inactive in experiment [7], in [8], in experiment [10] and in experiment [15]. Also, the max response is 8.69% and -7.04% in [9]; -3.61% (inactive) and -1.3% (inactive) in [19]. For the same molecule, the activation in [12] is 3.7% (inactive) and 3.55% (inactive).
On to `CN(C)CCCCCCN(C)C`, for which the caspase-3 activation in experiment [1] is -2.92% (inactive). The Potency entry in experiment [2], in experiment [3], in experiment [4], in experiment [13], in experiment [14] and in experiment [16] was “inactive” in each case. The Potency entry in [17] and in [18] was “inactive” in each case. Besides, the molecule was called inactive in experiment [7], in experiment [8], in experiment [10] and in experiment [15]. For the same molecule, the max response in [9] is -13.8%. In addition, in [12], the activation was -2.74% (inactive).
As for `Cc1ccc([N+](=O)[O-])cc1N`, the caspase-3 activation in [1] is -0.45% (inactive). Also, the Potency entry in [2], in experiment [3], in [4], in [5], in [6] and in experiment [11] was “inactive” each time. The Potency entry in [13], in experiment [14], in experiment [16], in [17] and in [18] was “inactive” throughout. Besides, the molecule was called inactive in experiment [7], in experiment [8], in experiment [10], in experiment [15] and in experiment [20]. Besides, the max response in experiment [9] was -6.56% and -2.61%; in experiment [19], 0.691% (inactive) and 2.27% (inactive). Moreover, the activation in experiment [12] is -1.56% (inactive) and -5% (inactive).
As for `CC(C)=CCCC(C)CCO` (centres undefined), the caspase-3 activation in [1] is 2.37% (inactive). Besides, the Potency entry in experiment [2], in [3], in experiment [4], in experiment [5], in [6] and in experiment [11] was “inactive” each time. Also, the Potency entry in [13], in experiment [14], in experiment [16], in [17] and in experiment [18] was “inactive” in each case. The molecule was called inactive in [7], in [10], in experiment [15] and in experiment [20]. Moreover, the max response in experiment [9] was -10.2% and -2.4%; in [19] it was -5.01% (inactive) and 0.846% (inactive). The activation in experiment [12] was 0.545% (inactive) and -1.78% (inactive).
As for `COc1c2ccoc2cc2oc(=O)ccc12`, the caspase-3 activation in [1] was -0.404% (inactive). The Potency result in [2], in [3], in [4], in experiment [5], in experiment [6] and in experiment [11] was “inactive” each time. The Potency result in experiment [13], in experiment [14], in experiment [16], in experiment [17] and in experiment [18] was “inactive” each time. Further, the call in experiment [8], in experiment [15] and in experiment [20] was inactive. Also, the activation in experiment [12] is 6.05% (inactive). In addition, the max response in experiment [19] was 2.12% (inactive).
Take `c1ccccc1`: in experiment [1], the caspase-3 activation is 0.593% (inactive) and 0.461% (inactive). The Potency result in [2], in experiment [3], in experiment [4], in experiment [5], in [6] and in experiment [13] was “inactive” throughout. The Potency entry in [14], in experiment [16] and in experiment [18] was “inactive” throughout. The outcome in [7], in [8] and in experiment [15] was inactive. Further, the activation in [12] is 0.891% (inactive) [middle of 4 runs].
Turning to `CCCCCCCCO`, in [1], the caspase-3 activation was -0.397% (inactive). For the same molecule, the Potency result in experiment [2], in experiment [3], in experiment [4], in [5], in experiment [6] and in experiment [11] was “inactive” in each case. Besides, the Potency entry in experiment [13], in experiment [14], in experiment [16], in experiment [17] and in experiment [18] was “inactive” throughout. The molecule was called inactive in experiment [7], in [8], in experiment [10], in [15] and in experiment [20]. Besides, the max response in [9] is -1.34% and -17.2% and -8.68%; in experiment [19], -3.47% (inactive) and -2.32% (inactive) and 2.37% (inactive). Besides, the activation in experiment [12] is -2.87% (inactive) and -7.85% (inactive) and -0.202% (inactive).
Take `COC(=O)c1ccc(C=O)cc1`: the caspase-3 activation in experiment [1] is 13.7% (inactive). For the same molecule, the Potency entry in experiment [2], in experiment [3], in experiment [4], in [5], in [6] and in experiment [11] was “inactive” each time. The Potency result in experiment [13], in experiment [14], in [16], in [17] and in experiment [18] was “inactive” throughout. Also, the outcome in experiment [7], in experiment [8], in experiment [10], in experiment [15] and in experiment [20] was inactive. Further, the max response in experiment [9] was 2.75% and 4.18%; in experiment [19] it was -0.798% (inactive) and -1.94% (inactive). The activation in experiment [12] was -0.565% (inactive) and 0.101% (inactive).
